KCNQ2 block = blocks the rat KCNQ2 potassium channel | O88943 | CHO-K1 KCNQ2, FluxOR thallium flux, 20 min; active compounds read low | B-score at 10 µM | 310,000 compounds, 1.1% hits | AID 2156;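 active = fluorescence ratio B-score at most minus 3 library SDs, with starting brightness B-score within 2 library SDs, cut at about -5.5 in these data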
Target sequence (O88943 whole entry, looked up): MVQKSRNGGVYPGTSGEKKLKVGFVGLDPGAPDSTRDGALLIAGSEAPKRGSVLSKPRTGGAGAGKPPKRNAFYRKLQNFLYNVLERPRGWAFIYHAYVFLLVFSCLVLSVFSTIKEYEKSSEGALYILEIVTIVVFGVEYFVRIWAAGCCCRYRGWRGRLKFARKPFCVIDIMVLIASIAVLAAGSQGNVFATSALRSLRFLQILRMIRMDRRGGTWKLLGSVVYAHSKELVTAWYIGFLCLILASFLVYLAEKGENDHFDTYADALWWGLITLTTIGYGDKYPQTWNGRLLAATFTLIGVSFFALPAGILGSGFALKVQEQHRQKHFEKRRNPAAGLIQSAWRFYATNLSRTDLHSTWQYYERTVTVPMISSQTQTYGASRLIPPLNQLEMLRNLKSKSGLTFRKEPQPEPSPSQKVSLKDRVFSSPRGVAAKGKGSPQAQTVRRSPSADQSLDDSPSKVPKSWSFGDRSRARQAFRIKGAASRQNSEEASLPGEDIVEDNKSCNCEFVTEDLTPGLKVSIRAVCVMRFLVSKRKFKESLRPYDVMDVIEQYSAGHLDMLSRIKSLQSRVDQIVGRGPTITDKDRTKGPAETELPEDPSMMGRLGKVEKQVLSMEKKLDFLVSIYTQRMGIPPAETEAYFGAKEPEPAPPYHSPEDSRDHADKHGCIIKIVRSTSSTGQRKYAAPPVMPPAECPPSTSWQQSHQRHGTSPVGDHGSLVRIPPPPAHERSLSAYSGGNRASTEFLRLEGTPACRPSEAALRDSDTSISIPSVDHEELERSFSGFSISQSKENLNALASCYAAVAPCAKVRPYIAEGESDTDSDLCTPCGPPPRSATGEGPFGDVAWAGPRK
KCNQ2 enhance = enhances the rat KCNQ2 potassium channel; B-score at 10 µM; CHO-K1 KCNQ2, FluxOR thallium flux fluorescence; active compounds read high; 310,000 compounds, 0.54% hits; O88943;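 active = fluorescence ratio B-score at least 3 SD of library B-scores, with initial fluorescence B-score within 3 of them, cut at about 5.3 in these data; same plate scores as AID 2156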;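 note: B-score of peak minus minimum over baseline fluorescence ratio after K+ and Tl+ stimulus; positive B-score means potentiation of KCNQ2 with more thallium influx and brighter signal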
* marks the source's active call; other numbers are inactive results. An excerpt weighted towards active compounds, which were near 1.6% of everything screened.

What do the screens show for `CC(C)(C)n1nnnc1C(c1cccs1)N(Cc1ccccc1)Cc1cccnc1` (configuration not stated)?
KCNQ2 block: inactive

What do the screens show for `CCc1cc2c(nc1CC)CCN(CC/C(C)=N/OC[C@H]1O[C@H](c3ccccc3)C=C[C@@H]1Oc1ccc(OC)cc1)C2`?
KCNQ2 block: inactive

How did CC1(CC(=O)N/N=C/c2ccc(OCc3ccc(Cl)cc3Cl)cc2)OCCCO1 do in these assays?
KCNQ2 block: inactive

Results for Cc1ccc(NC(=O)CN(c2ccc(Cl)cc2)S(=O)(=O)c2cc([N+](=O)[O-])ccc2Cl)c(C)c1 ?
KCNQ2 block: -7.87*; KCNQ2 enhance: -7.87

Results for CCOC(=O)c1sc(-c2ccc(OC)cc2)cc1NC(C)=O ?
KCNQ2 block: inactive

What do the screens show for `Cc1ccc2c(c1)N(C(=O)CCC(=O)NCc1cccc(Cl)c1)CC(C)O2` (configuration not stated)?
KCNQ2 block: -5.69*; KCNQ2 enhance: -5.69

Results for CCCCCC(=O)N/N=C/c1ccco1 ?
KCNQ2 block: inactive; KCNQ2 enhance: 7.16*

How did CC(C)N(Cc1nccn1C)C(=O)c1ccc(OC2CCN(C(=O)C3CC3)CC2)cc1 do in these assays?
KCNQ2 block: inactive; KCNQ2 enhance: 0.38

What do the screens show for `CC(=O)c1cccc(NC(=O)c2ccc(N(Cc3ccccc3)S(C)(=O)=O)cc2)c1`?
KCNQ2 block: inactive; KCNQ2 enhance: 1.6

What do the screens show for `CCc1nc(N2CCCCC2)c2oc3ccccc3c2n1`?
KCNQ2 block: inactive

Results for CCOC(=O)C1=C(O)C(=O)N(CCCn2ccnc2)C1c1ccc(C)cc1 (configuration not stated) ?
KCNQ2 block: inactive; KCNQ2 enhance: 1.21

Results for CC1Cc2ccccc2N1NC(=O)c1ccc(Cl)c(S(N)(=O)=O)c1 (configuration not stated) ?
KCNQ2 block: inactive

Results for O=C(CSc1ncnc2c1cnn2CCc1ccccc1)Nc1cccc(C(F)(F)F)c1 ?
KCNQ2 block: -6.73*; KCNQ2 enhance: -6.73

How did CCC(=O)NCC(c1cccs1)N1CCOCC1 (configuration not stated) do in these assays?
KCNQ2 block: inactive; KCNQ2 enhance: 0.5

How did CN1C2=NCCN2C(=O)c2ccccc21 do in these assays?
KCNQ2 block: inactive; KCNQ2 enhance: 0.5

What do the screens show for `COc1ccccc1-c1cc(C(=O)N2CCc3ccccc3C2)c2ccccc2n1`?
KCNQ2 block: inactive

How did O=C(O)CCCc1c(-[n+]2ccccc2)[nH]c2ccccc12 do in these assays?
KCNQ2 block: inactive; KCNQ2 enhance: 0.02

Results for O=C(O)c1cc(N/N=C/C(Cl)=C/c2ccccc2)ccc1Cl ?
KCNQ2 block: inactive; KCNQ2 enhance: 5.32*

Results for COCCn1c(C)cc(C(=O)CSc2nc(C)cc(C)c2C#N)c1C ?
KCNQ2 block: inactive

How did CC(=O)N1CC=CC1(CC(C)C)C(=O)NCCc1c[nH]c2ccccc12 (configuration not stated) do in these assays?
KCNQ2 block: inactive; KCNQ2 enhance: 0.88

How did CCC1=Nc2cc(C(=O)N3CCCCC3)ccc2Sc2ccc(C)cc21 do in these assays?
KCNQ2 block: -5.87*; KCNQ2 enhance: -5.87

How did CCNc1nc(Oc2ccc(=O)[nH]n2)nc(SC)n1 do in these assays?
KCNQ2 block: inactive; KCNQ2 enhance: 0.34

How did COc1ccccc1C(=O)NCC(=O)N/N=C/c1cc(Br)ccc1OC(=O)/C=C\c1ccco1 do in these assays?
KCNQ2 block: inactive; KCNQ2 enhance: 1.38

How did COc1ccccc1OCCn1cc(C=O)c2ccccc21 do in these assays?
KCNQ2 block: inactive; KCNQ2 enhance: 0.29

What do the screens show for `O=C(COc1ccc(Br)cc1)N1CCc2ccccc2C1`?
KCNQ2 block: -6.52*; KCNQ2 enhance: -6.52

What do the screens show for `CCCCn1c(SCC(N)=O)nc2c(sc3ccccc32)c1=O`?
KCNQ2 block: inactive; KCNQ2 enhance: 0.35

Results for Cc1ccc(N(C)S(=O)(=O)c2ccc(-c3cc(C)no3)s2)cc1 ?
KCNQ2 block: -6.52*; KCNQ2 enhance: -6.52

Results for Cn1c(=O)c2c(ncn2CC(=O)OCC(=O)Nc2ccccc2)n(C)c1=O ?
KCNQ2 block: inactive; KCNQ2 enhance: 0.42

What do the screens show for `C[n+]1c2n(c3ccccc31)N=C(c1cc(C(C)(C)C)c(O)c(C(C)(C)C)c1)CS2`?
KCNQ2 block: -6.64*; KCNQ2 enhance: -6.64

What do the screens show for `CCn1c(COc2cccc(OC)c2)nnc1SCC(=O)Nc1ccccc1C(=O)OC`?
KCNQ2 block: -5.71*; KCNQ2 enhance: -5.71

Results for Cc1sc2ncnc(SCC(=O)NC(=O)c3cccn3C)c2c1C ?
KCNQ2 block: inactive; KCNQ2 enhance: 3.15

Results for Fc1ccc(COc2ccc(Br)cc2CNCc2ccncc2)cc1 ?
KCNQ2 block: inactive

How did Cc1ccc(NC(=O)Nn2cnnc2)cc1Cl do in these assays?
KCNQ2 block: inactive

What do the screens show for `Cc1ccc(N(C)S(=O)(=O)c2ccc(-c3cnc(C4CC4)o3)cc2)cc1`?
KCNQ2 block: -9.51*; KCNQ2 enhance: -9.51

What do the screens show for `Cc1ccccc1C(=O)c1cccn1CC(=O)NCc1ccccc1`?
KCNQ2 block: inactive

How did CCNc1nc(NC(C)C)nc(SCCOc2ccc(C)cc2)n1 do in these assays?
KCNQ2 block: -5.56*; KCNQ2 enhance: -5.56

What do the screens show for `CCOC(=O)COc1c(OC)cc(Cl)cc1C1Nc2ccccc2C(=O)N1c1ccccc1` (configuration not stated)?
KCNQ2 block: -5.62*; KCNQ2 enhance: -5.62

How did CN(C)C(CNC(=O)c1ccc(C(=O)c2ccccc2)cc1)c1ccccc1 (configuration not stated) do in these assays?
KCNQ2 block: inactive

How did OCC1(Cc2cccc(Cl)c2)CCCN(Cc2ccc(F)c(F)c2)C1 (configuration not stated) do in these assays?
KCNQ2 block: inactive

Results for CCOc1cc(NC(=S)NCC2CCCO2)c(OCC)cc1NC(=O)c1ccccc1C (configuration not stated) ?
KCNQ2 block: inactive; KCNQ2 enhance: 0.54

What do the screens show for `COc1ccc(NC(=O)c2ccccc2NC(=O)c2ccccc2)cc1`?
KCNQ2 block: inactive; KCNQ2 enhance: 0.15

How did COC(=O)c1ccc(COc2c(F)c(F)cc(F)c2F)o1 do in these assays?
KCNQ2 block: inactive

How did COc1ccc(OC)c(NC(=O)NNC(=O)COc2ccc(-c3ccccc3)cc2)c1 do in these assays?
KCNQ2 block: inactive

Results for CCOCCn1c(CN2CCC(Cc3ccccc3)CC2)nc2c1c(=O)n(C)c(=O)n2C ?
KCNQ2 block: inactive

How did O=C(OC1CCCCC1)c1ccc(NC(=O)c2ccco2)cc1 do in these assays?
KCNQ2 block: inactive; KCNQ2 enhance: 2.39

How did COc1cc(-c2nc3ccc(C)cn3c2NCc2ccccc2)ccc1SC1CCCCC1 do in these assays?
KCNQ2 block: inactive

How did O=C(COc1ccccc1)NC(NC(=S)Nc1ccccc1O)C(Cl)(Cl)Cl (configuration not stated) do in these assays?
KCNQ2 block: -6.18*; KCNQ2 enhance: -6.18

What do the screens show for `CCCOc1ccc(NC(=O)C2CC(=O)N3CCCN=C3S2)cc1` (configuration not stated)?
KCNQ2 block: inactive

What do the screens show for `N/C(Cc1ccc(Cl)cc1)=N\OC(=O)c1ccccc1`?
KCNQ2 block: inactive; KCNQ2 enhance: 0.32

Results for COCCn1c(C)cc(C2=NNC(=Nc3ccc(OC)cc3)SC2)c1C ?
KCNQ2 block: inactive

Results for CCCN(CCC)c1nc(C#N)nc(N(CCC)CCC)n1 ?
KCNQ2 block: -7.93*; KCNQ2 enhance: -7.93
